For 35 compounds, outcome and Potency results are on record in PubChem BioAssay (Tox21).

The structures appear in SMILES notation. Results filed as inconclusive are left out. A call without a number means that no potency is given here. Active and inactive are the calls of the source. Calls come from the whole dose curve; as a rule, active = well fitted curve in the direction sought with a large enough effect in the repeat runs; inconclusive = weak or mixed curves; inactive = no such curve, though single readings can be large; an effect the other way counts as inactive or inconclusive.

Sequence of Androgen receptor (Homo sapiens) (P10275 whole entry, looked up): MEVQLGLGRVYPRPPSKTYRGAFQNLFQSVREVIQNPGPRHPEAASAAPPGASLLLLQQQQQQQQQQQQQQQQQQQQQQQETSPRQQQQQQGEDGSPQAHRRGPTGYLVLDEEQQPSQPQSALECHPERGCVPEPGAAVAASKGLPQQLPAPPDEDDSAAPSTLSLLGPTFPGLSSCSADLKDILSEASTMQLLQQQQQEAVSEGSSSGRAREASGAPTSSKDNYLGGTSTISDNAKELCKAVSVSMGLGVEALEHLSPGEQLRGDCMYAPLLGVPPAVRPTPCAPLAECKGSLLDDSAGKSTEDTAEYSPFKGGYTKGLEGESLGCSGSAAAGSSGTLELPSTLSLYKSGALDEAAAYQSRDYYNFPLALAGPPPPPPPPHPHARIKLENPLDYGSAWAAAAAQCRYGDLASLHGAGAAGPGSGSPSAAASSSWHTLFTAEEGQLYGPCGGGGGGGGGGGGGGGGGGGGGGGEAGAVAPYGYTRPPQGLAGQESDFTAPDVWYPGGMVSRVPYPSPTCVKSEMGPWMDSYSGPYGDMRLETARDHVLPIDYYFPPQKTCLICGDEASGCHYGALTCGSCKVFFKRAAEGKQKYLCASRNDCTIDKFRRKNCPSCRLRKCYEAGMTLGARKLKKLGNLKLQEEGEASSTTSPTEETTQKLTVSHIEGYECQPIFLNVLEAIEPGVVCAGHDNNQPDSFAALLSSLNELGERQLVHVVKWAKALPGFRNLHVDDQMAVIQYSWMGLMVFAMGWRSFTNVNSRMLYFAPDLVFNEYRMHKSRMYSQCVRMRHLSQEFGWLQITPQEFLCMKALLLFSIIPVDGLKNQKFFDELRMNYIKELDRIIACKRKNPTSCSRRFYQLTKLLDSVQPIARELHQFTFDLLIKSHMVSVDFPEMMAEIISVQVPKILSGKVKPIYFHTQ

System in the first experiment: not listed separately
Nature of the experiment: qHTS assay to identify small molecule antagonists of the estrogen receptor alpha (ER-alpha) signaling pathway using the BG1 cell line in the presence of 0.1 nM 17-beta-estradiol - cell viability counter screen (AID 1259241). Note: nearly all actives have a fitted effect of over 40% in size. To be noted: VM7Luc4E2 (BG1) viability, CellTiter-Fluor protease, 22 h, 0.1 nM estradiol agonist added; series mostly up to 92.4 µM. The essentials:
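Viability in VM7Luc4E2 cells after 22 hr compound exposure under 0.1 nM 17beta-estradiol stimulation, by CellTiter-Fluor.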
(Quantitative high-throughput screening tests each substance at several concentrations.)
With `NC(CSCC(=O)O)C(=O)O` (centres undefined), the outcome was inactive.

On to `O=C(O)CNC(=O)c1ccc([N+](=O)[O-])cc1`, for which the result was inactive.

Turning to `N=C(N)c1ccc(OCCCOc2ccc(C(=N)N)cc2)cc1`, the outcome was inactive.

`CCCCCCCCCCCCCCCCC`: the result was inactive.

With `CN(C)CCCNCCCN(C)C`, the outcome was inactive.

For the compound `COc1ccc2c(c1)c(CC(=O)OCC(=O)O)c(C)n2C(=O)c1ccc(Cl)cc1`, the result was inactive.

Consider `CCCCOCCOCCOCCCC`, for which the result was inactive.

Regarding `COC(C)(C)CCCC(C)CC=O` (centres undefined), the outcome was inactive.

For the compound `CCCN1CCCC[C@H]1C(=O)Nc1c(C)cccc1C`, the outcome was inactive.

Turning to `O=C(O)CCCl`, the result was inactive.

Take `COc1nc(N)nc2c1ncn2[C@@H]1O[C@H](CO)[C@@H](O)[C@@H]1O`: the result was inactive.

In the case of `C1OCOCO1`, the result was inactive.

As to `Cc1cc2c(cc1S(N)(=O)=O)S(=O)(=O)CCC2`, the result was inactive.

Turning to `O=c1n(CCO)c(=O)n(CCO)c(=O)n1CCO`, the result was inactive.

Turning to `CCCCCCCCCCCCN(CCCCCCCCCCCC)CCCCCCCCCCCC`, the result was inactive.

In the case of `CCS(=O)(=O)c1ccc(OC)c(C(=O)OC)c1`, the outcome was inactive.

With `N=C(N)c1ccccc1`, the outcome was inactive.

For the compound `CN1C(=O)N(C)C(O)C1O` (centres undefined), the result was inactive.

For the compound `CC(C)NC(=O)NC(C)C`, the outcome was inactive.

In the case of `Brc1c(NC2=NCCN2)ccc2nccnc12`, the outcome was inactive.

Regarding `CN(C(=O)c1c(O)c2ccccc2n(C)c1=O)c1ccccc1`, the outcome was inactive.

For `CC(C)NCCCC1(C(N)=O)c2ccccc2-c2ccccc21`, the result was inactive.

With `C=C(C)C(=O)OCCCCCCCC(C)C`, the outcome was inactive.

`CC(NC(CCc1ccccc1)C(=O)O)C(=O)N1C(=O)N(C)CC1C(=O)O` (centres undefined): the result was inactive.

`CCOC(=O)[C@H](CCc1ccccc1)N[C@@H](C)C(=O)N1[C@H](C(=O)O)C[C@@H]2CCC[C@@H]21`: the result was inactive.

On to `O=Cc1cccc([N+](=O)[O-])c1`, for which the outcome was inactive.

For the compound `CC/C=C\CC/C=C/C(OCC)OCC`, the result was inactive.

In the case of `CCCCCSCCCCC`, the outcome was inactive.

As to `CCOC(=O)CC(C)=O`, the outcome was inactive.

As to `Cn1cc(S(C)=O)c(=O)c2ccc(F)cc21` (centres undefined), the result was inactive.

For the compound `COC(=O)c1ccc(C)cc1C1=NC(C)(C(C)C)C(=O)N1` (centres undefined), the outcome was inactive.

For the compound `CC(C)(O)C(=O)c1ccccc1`, the outcome was inactive.

For `N#Cc1ccc(C2CCCc3cncn32)cc1` (centres undefined), the outcome was inactive.

Regarding `C[C@@H]1CCN(C(=O)[C@H](CCCN=C(N)N)NS(=O)(=O)c2cccc3c2NC[C@H](C)C3)[C@@H](C(=O)O)C1`, the result was inactive.

System in the next experiment: not listed separately
The experiment can be described thus: qHTS assay to identify small molecule antagonists of the androgen receptor (AR) signaling pathway using the MDA cell line in the presence of 0.5 nM R1881 - cell viability counter screen (AID 1259242). Note: nearly all actives have a fitted effect of over 45% in size. To be noted: MDA-kb2 viability, CellTiter-Fluor protease fluorescence, 16 h; series mostly up to 92.4 µM. In outline: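 Live-cell protease fluorescence, CellTiter-Fluor, 30 min at 37C. Cells: MDA-kb2, 3,000/well, preincubated 5 hr. Compounds plus 0.5 nM R1881 final, 16 hr, 37C, 0% CO2.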
In the case of `NC(CSCC(=O)O)C(=O)O` (centres undefined), the Potency entry is “inactive”.

As to `O=C(O)CNC(=O)c1ccc([N+](=O)[O-])cc1`, the Potency entry is “inactive”.

As for `N=C(N)c1ccc(OCCCOc2ccc(C(=N)N)cc2)cc1`, the Potency result was “inactive”.

With `CCCCCCCCCCCCCCCCC`, the Potency entry is “inactive”.

As for `CN(C)CCCNCCCN(C)C`, the Potency result was “inactive”.

For the compound `COc1ccc2c(c1)c(CC(=O)OCC(=O)O)c(C)n2C(=O)c1ccc(Cl)cc1`, the Potency result was “inactive”.

In the case of `CCCCOCCOCCOCCCC`, the Potency result is “inactive”.

As to `COC(C)(C)CCCC(C)CC=O` (centres undefined), the Potency entry was “inactive”.

As for `CCCN1CCCC[C@H]1C(=O)Nc1c(C)cccc1C`, the Potency entry is “inactive”.

Regarding `O=C(O)CCCl`, the Potency entry was “inactive”.

Regarding `COc1nc(N)nc2c1ncn2[C@@H]1O[C@H](CO)[C@@H](O)[C@@H]1O`, the Potency result is “inactive”.

For the compound `C1OCOCO1`, the Potency result was “inactive”.

Regarding `Cc1cc2c(cc1S(N)(=O)=O)S(=O)(=O)CCC2`, the Potency entry was “inactive”.

Turning to `O=c1n(CCO)c(=O)n(CCO)c(=O)n1CCO`, the Potency result is “inactive”.

`CCCCCCCCCCCCN(CCCCCCCCCCCC)CCCCCCCCCCCC`: the Potency result is “inactive”.

As to `CCS(=O)(=O)c1ccc(OC)c(C(=O)OC)c1`, the Potency entry is “inactive”.

For the compound `N=C(N)c1ccccc1`, the Potency entry is “inactive”.

In the case of `CN1C(=O)N(C)C(O)C1O` (centres undefined), the Potency entry is “inactive”.

In the case of `CC(C)NC(=O)NC(C)C`, the Potency entry was “inactive”.

Consider `Brc1c(NC2=NCCN2)ccc2nccnc12`, for which the Potency result was “inactive”.

In the case of `CN(C(=O)c1c(O)c2ccccc2n(C)c1=O)c1ccccc1`, the Potency result was “inactive”.

As for `CC(C)NCCCC1(C(N)=O)c2ccccc2-c2ccccc21`, the Potency entry is “inactive”.

For `C=C(C)C(=O)OCCCCCCCC(C)C`, the Potency entry was “inactive”.

For `CC(NC(CCc1ccccc1)C(=O)O)C(=O)N1C(=O)N(C)CC1C(=O)O` (centres undefined), the Potency entry was “inactive”.

On to `CCOC(=O)[C@H](CCc1ccccc1)N[C@@H](C)C(=O)N1[C@H](C(=O)O)C[C@@H]2CCC[C@@H]21`, for which the Potency entry is “inactive”.

`O=Cc1cccc([N+](=O)[O-])c1`: the Potency entry was “inactive”.

With `CC/C=C\CC/C=C/C(OCC)OCC`, the Potency entry is “inactive”.

With `CCCCCSCCCCC`, the Potency entry is “inactive”.

Take `CCOC(=O)CC(C)=O`: the Potency entry was “inactive”.

Take `Cn1cc(S(C)=O)c(=O)c2ccc(F)cc21` (centres undefined): the Potency result was “inactive”.

As for `CC(C)CCCC(C)N` (centres undefined), the Potency entry is “inactive”.

As for `COC(=O)c1ccc(C)cc1C1=NC(C)(C(C)C)C(=O)N1` (centres undefined), the Potency entry was “inactive”.

As for `CC(C)(O)C(=O)c1ccccc1`, the Potency entry is “inactive”.

Consider `N#Cc1ccc(C2CCCc3cncn32)cc1` (centres undefined), for which the Potency result was “inactive”.

As for `C[C@@H]1CCN(C(=O)[C@H](CCCN=C(N)N)NS(=O)(=O)c2cccc3c2NC[C@H](C)C3)[C@@H](C(=O)O)C1`, the Potency entry is “inactive”.

For a further experiment, the target named is Androgen receptor (Homo sapiens) (UniProt P10275). Nature of the experiment: qHTS assay to identify small molecule antagonists of the androgen receptor (AR) signaling pathway using the MDA cell line in the presence of 0.5 nM R1881 (AID 1259243). Note: nearly all actives have a fitted effect of over 50% in size. To be noted: MDA-kb2 MMTV-luciferase, R1881 0.5 nM, 16 h; series mostly up to 42.5 µM. In outline:
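MDA-kb2, MMTV-luc (AR/GR elements); 3,000 cells/well; cpd + 0.5 nM R1881 final; 16 hr 37C, 0% CO2; ONE-Glo 30 min RT; luminescence.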
Take `COc1ccc2c(c1)c(CC(=O)OCC(=O)O)c(C)n2C(=O)c1ccc(Cl)cc1`: the Potency entry was “inactive”.

With `CC(C)NC(=O)NC(C)C`, the Potency result was “inactive”.

Turning to `C=C(C)C(=O)OCCCCCCCC(C)C`, the Potency result was “inactive”.

As to `CC(NC(CCc1ccccc1)C(=O)O)C(=O)N1C(=O)N(C)CC1C(=O)O` (centres undefined), the Potency entry was “inactive”.

Consider `CC(C)(O)C(=O)c1ccccc1`, for which the Potency entry is “inactive”.
